Data taken from PubChem BioAssay (NCI).
About 83,000 compounds went through this panel and 20% of them were active in at least one assay; those are over-represented in the sample as a whole.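 Interpretation: 100, growth as untreated; towards 0, rising growth inhibition; 0, no net growth; 0 to -100, cell death. Compounds scoring below 10 were considered active.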 A number with no mark means an inactive call. Active and inactive are the calls of the source.

Columns and labels:
Test in all cases: NCI-60 one-dose screen, 48 h (100 = growth as untreated, 0 = no growth, -100 = all killed)
Details in all cases: 10 µM unless noted
SR leukemia = test system: SR leukemia
RPMI-8226 leukemia = test system: RPMI-8226 leukemia
OVCAR-8 ovarian = test system: OVCAR-8 ovarian
OVCAR-5 ovarian = test system: OVCAR-5 ovarian
OVCAR-4 ovarian = test system: OVCAR-4 ovarian
SK-OV-3 ovarian = test system: SK-OV-3 ovarian
IGROV1 ovarian = test system: IGROV1 ovarian
OVCAR-3 ovarian = test system: OVCAR-3 ovarian
HS 578T breast = test system: HS 578T breast
NCI/ADR-RES ovarian = test system: NCI/ADR-RES ovarian
T-47D breast = test system: T-47D breast
MDA-MB-435 melanoma = test system: MDA-MB-435 melanoma
SW-620 colon = test system: SW-620 colon
MCF7 breast = test system: MCF7 breast
HCC-2998 colon = test system: HCC-2998 colon
KM12 colon = test system: KM12 colon
BT-549 breast = test system: BT-549 breast
HCT-116 colon = test system: HCT-116 colon

SMILES	growth (SR leukemia)	growth (RPMI-8226 leukemia)	growth (OVCAR-8 ovarian)	growth (OVCAR-5 ovarian)	growth (OVCAR-4 ovarian)	growth (SK-OV-3 ovarian)	growth (IGROV1 ovarian)	growth (OVCAR-3 ovarian)	growth (HS 578T breast)	growth (NCI/ADR-RES ovarian)	growth (T-47D breast)	growth (MDA-MB-435 melanoma)	growth (SW-620 colon)	growth (MCF7 breast)	growth (HCC-2998 colon)	growth (KM12 colon)	growth (BT-549 breast)	growth (HCT-116 colon)
Cc1cc2c(F)c(Oc3ncnc(Nc4ccc(N5C[C@@H](C)N[C@@H](C)C5)cc4)c3C#N)cc(F)c2[nH]1	-26.4% (active)	2.98% (active)	25.6%	103%	16.2%	92.8%	73%	-29.6% (active)	64%	50.6%	-1.93% (active)	19.9%	3.6% (active)	12.3%	84.1%	11.9%	–	–
O=C(/C=C/C12c3ccccc3C(c3ccccc31)C1C(=O)N(c3ccc(Cl)cc3)C(=O)C12)c1ccccn1 (configuration not stated)	13.6%	3.98% (active)	21.1%	-43.3% (active)	-6.96% (active)	–	-36.6% (active)	-71.6% (active)	13.9%	8.16% (active)	-3.33% (active)	-29.1% (active)	-12.4% (active)	2.48% (active)	-87.4% (active)	-60.8% (active)	-49.6% (active)	-69.2% (active)
Nc1ccn(C2OC(F)(CO)C(O)C2F)c(=O)n1 (configuration not stated)	90.4%	106%	22.4%	97.4%	73.2%	33.4%	49.8%	66.8%	78.8%	18.4%	–	52.9%	52.1%	21.7%	48.3%	59.2%	44.4%	35.3%
Cc1cc(=O)c2cc3nc(-c4cccnc4)oc3c(Br)c2o1	70.7%	90%	99.9%	90.1%	101%	195%	–	123%	116%	83.9%	201%	107%	99.5%	94.9%	106%	109%	103%	99.9%
CCN(CC)CC(O)CNc1c2ccc(Cl)cc2nc2ccc(OC)cc12 (configuration not stated)	0.563% (active)	-30.9% (active)	-40.3% (active)	-25.3% (active)	-4.45% (active)	–	-24.9% (active)	-23.9% (active)	38.3%	-24.4% (active)	49.7%	-72.1% (active)	-37% (active)	-0.467% (active)	-92.2% (active)	-30.9% (active)	42.9%	-32.1% (active)
Cc1nc(Nc2ccc(NC(=S)Nc3ccccc3)cc2)nc2nc(Nc3cccc(Cl)c3)[nH]c(=O)c12	62.7%	57.2%	97.2%	101%	102%	95.7%	–	139%	67.1%	110%	89.1%	108%	98.3%	89.8%	114%	106%	–	94.4%
O=C1NC(=S)S/C1=C\N1N=C(c2ccc(Cl)cc2)CC1c1ccc(F)cc1 (configuration not stated)	46.9%	69.7%	81.3%	94.7%	91.4%	–	96.2%	86.4%	84.8%	87%	72.2%	97.2%	92.1%	71.9%	100%	87.4%	100%	81.9%
Cc1cc(-c2ccc(N(C)C)cc2)c2sc(=O)[nH]c2n1	40.1%	70.6%	76.9%	85%	83.2%	–	61.5%	68.9%	48.1%	45.5%	67.6%	4.12% (active)	38.3%	28.4%	77.5%	39%	74.6%	50.1%
Fc1ccc(Nc2nc3nonc3nc2Nc2ccc(F)cc2)cc1	7.15% (active)	6.64% (active)	8.53% (active)	-16.7% (active)	5.75% (active)	3.75% (active)	32.6%	1.97% (active)	-1.86% (active)	3.98% (active)	–	5.74% (active)	9.46% (active)	3.66% (active)	13.1%	3.91% (active)	–	–
NS(=O)(=O)c1cnccc1-n1ccc(=O)c(S(N)(=O)=O)c1	86.5%	60.4%	100%	89.7%	95.2%	81.1%	–	93.3%	64%	98.5%	84.5%	91.7%	97%	88.8%	104%	93.3%	–	92.5%
O=C(NC1CCOCC1)c1ccc2c(c1)CN(c1ncc(Cc3cccc(-n4cccn4)c3)s1)CC2	56.2%	38.3%	76.6%	95.1%	62.1%	78.6%	89.8%	78.4%	96%	63.5%	–	76.3%	107%	56.9%	77%	84.9%	31.1%	47.6%
CO[C@H]1/C=C/O[C@@]2(C)Oc3c(C)c(O)c4c(c3C2=O)C(=O)C(/C=N/N(c2ccccc2)c2ccccc2)=C(NC(=O)/C(C)=C\C=C\[C@H](C)[C@H](O)[C@@H](C)[C@@H](O)[C@@H](C)[C@H](OC(C)=O)[C@@H]1C)C4=O	-13% (active)	-19.1% (active)	7.09% (active)	-43.7% (active)	9.98% (active)	12.2%	-16.3% (active)	-83% (active)	-0.488% (active)	6.55% (active)	–	-17.4% (active)	2.36% (active)	2.54% (active)	-70.4% (active)	-23.9% (active)	–	0.555% (active)
CC(C)c1ccc(C(=O)OC(=O)c2ccc(C(C)C)cc2)cc1	60.2%	82.9%	100%	89.2%	105%	110%	98.8%	106%	104%	95.4%	–	97%	114%	98.1%	102%	123%	87.9%	97.4%
COc1ccc(C2CC(c3cnccn3)=NN2)cc1OC (configuration not stated)	79.3%	82.6%	96.8%	114%	118%	105%	108%	102%	97.4%	102%	–	117%	109%	92.8%	99.4%	109%	83.1%	85.7%
C/C(=N\NC(N)=S)c1nc2ccc(Cl)cc2[nH]1	30.5%	57.6%	39.1%	69.8%	32.3%	47.1%	58.9%	50.1%	–	31.1%	–	54.6%	41.4%	8.53% (active)	55.8%	32.1%	74.9%	35.6%
O=C1NCC(=O)N(Cc2ccco2)[C@H]1Cc1ccccc1	92.6%	104%	105%	106%	103%	96.7%	109%	110%	89%	104%	–	104%	107%	91.5%	109%	103%	95.5%	95.9%
C[N+](C)(C)CCOC(OCC[N+](C)(C)C)(c1ccccc1)c1ccccc1	89.5%	106%	105%	104%	107%	103%	124%	–	115%	97.9%	106%	121%	103%	92.8%	97%	–	101%	105%
COc1ccc(CN2C(=O)/C(=C\c3cc(OC)c(OC)c(OC)c3)c3ccccc32)cc1	-21.6% (active)	-31.1% (active)	-7.07% (active)	31%	23.3%	34%	-22.7% (active)	-63.2% (active)	47.7%	2.38% (active)	–	-10.9% (active)	–	7.23% (active)	16.9%	-23.7% (active)	24.5%	-93.8% (active)
